Calls of active or inactive are those of the source.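 How the source made its calls, unless noted: active means inhibition above 20% together with a positive visual image hit; inconclusive means visual image hit but inhibition not above 20%; inactive means no visual image hit.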

A short description of experiment [1]: inhibitors of TNFa-induced NFkB p65 translocation, primary screen, imaging, HUVEC, MLSMR starter and 10KST1 sets (AID 438).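 Further: compound added about 3h40 before a 20 min TNFalpha stimulation.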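 On inhibition: signal is the nuclear over cytoplasmic p65 intensity ratio per well.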 To be noted: HUVEC TNFa-induced p65 nuclear translocation; cell count: measured here: nuclei count (cytotoxicity indicator), at 2.08 µM; inhibition: at 2 µM, stronger effect = higher value, 0% TNFa-plus-vehicle, 100% no-TNFa wells.
Experiment [2] in a line: reduction of polyQ htt aggregates in cells – imaging, exon1htt(103Q)mCFP cells, high-content imaging, primary screen (AID 483;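 active means visual image review flags a hit and inhibition of aggregation exceeds 20%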;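 further: compound exposure lasted 3 days before fixation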;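 on nuclei count: percent of the per-plate median nuclei count of sample wells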). Conditions: exon1htt(103Q)mCFP cell line, aggregate imaging, at 2 µM; inhibition of aggregation: stronger effect = higher value; nuclei count: measured here: cell count, toxicity.
Experiment [3] is described as follows: endothelial E-selectin expression blockers – imaging, HUVEC, immunofluorescence, MLSMR starter and 10KST1 sets, primary screen (AID 487;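 active means visually confirmed hit in the image check and inhibition above 20%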;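 on inhibition: signal is fraction of cell area covered by stained E-selectin grains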;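 on nuclei count: 100% = median nuclei count of all wells on the same plate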). To be noted: HUVEC TNFalpha-induced E-selectin immunofluorescence imaging, at 2 µM; inhibition: stronger effect = higher value; nuclei count: measured here: cell number, toxicity.
Experiment [4] concerns the target Voltage-gated potassium channel subunit beta-2 (Rattus norvegicus) (UniProt P62483). Put plainly: inhibitors of rat Kvbeta2 reductase activity – biochemical, NADPH fluorescence, primary screen (AID 622;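 active means fluorescence slope higher than the sample average by over 3 SD, cut at about -0.22 in these data, passing the limit was not always enough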;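 further: slope of raw intensity against log time taken from 70 to 1610 s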). To be noted: recombinant KvBeta, 4-cyanobenzaldehyde reduction, at 10 µM, stronger effect = higher value.
Experiment [5] shares this target. Put plainly: enhancers of rat Kvbeta2 NADPH turnover – biochemical, NADPH fluorescence, primary screen (AID 623;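 active means NADPH fluorescence slope more negative than the mean of all samples by about 3 SD, 99.7% confidence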;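 further: fluorescence intensity change per second fitted from 20 to 320 s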). To be noted: Recombinant KvBeta, NADPH fluorescence decrease slope, 10 min; at 10 µM; stronger effect = lower value.
The target of experiment [6] is Alpha-2C adrenergic receptor (Homo sapiens) (UniProt P18825). In words: compounds altering alpha2C-coupled GIRK flux – cell-based, HEK293 alpha2C/GIRK1/2, thallium flux, primary screen (AID 624;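 active means fluorescence slope after compound addition differing from the mean of all screened samples at 99.7% confidence, in either direction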;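 further: slope of fluorescence ratio to pre-addition baseline per second over 15 to 24 s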). Conditions: thallium flux BTC fluorescence, at 10 µM, actives lie on both sides.
Experiment [7] in a line: blockers of RIG-like receptor reporter activation – cell-based, Sendai virus stimulus, luciferase, 10K MLSCN set, TLR/RLR signaling modifier project, primary screen (AID 602276;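 active means inhibition at or above 50% at 10 µM; inactive means inhibition below 50%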;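 further: firefly luciferase from ISG56 promoter only with Renilla not read in this screen; 0% = Sendai virus plus DMSO and 100% = medium plus DMSO without virus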). To be noted: HEK293 RL24 IRF3 luciferase reporter, at 10 µM, stronger effect = higher value. A general note: In a reporter assay the amount or activity of a reporter protein is the signal.
Experiment [8] is described as follows: TLR3 IRF3 reporter activation blockers – cell-based, poly I:C stimulus, luciferase, 10K MLSCN set, primary screen (AID 602277;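 active means inhibition of the reporter signal at or above 50%; inactive means inhibition below 50%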). To be noted: HEK293-TLR3 RL24 IRF3 luciferase reporter, at 10 µM, stronger effect = higher value.

Chain of Alpha-2C adrenergic receptor (Homo sapiens) (P18825 whole entry, looked up): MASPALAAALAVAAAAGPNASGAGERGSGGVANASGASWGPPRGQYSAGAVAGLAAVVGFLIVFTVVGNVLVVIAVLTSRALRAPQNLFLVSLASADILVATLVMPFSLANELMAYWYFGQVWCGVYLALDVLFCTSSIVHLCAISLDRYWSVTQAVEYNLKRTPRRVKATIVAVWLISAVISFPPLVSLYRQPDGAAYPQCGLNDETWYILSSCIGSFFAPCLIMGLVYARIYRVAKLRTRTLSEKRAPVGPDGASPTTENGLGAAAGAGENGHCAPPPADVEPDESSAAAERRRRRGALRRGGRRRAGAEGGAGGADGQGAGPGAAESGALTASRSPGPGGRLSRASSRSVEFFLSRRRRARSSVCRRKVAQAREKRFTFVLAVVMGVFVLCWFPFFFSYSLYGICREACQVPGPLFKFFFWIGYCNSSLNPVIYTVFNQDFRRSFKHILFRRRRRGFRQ
Chain of Voltage-gated potassium channel subunit beta-2 (Rattus norvegicus) (P62483 whole entry, looked up): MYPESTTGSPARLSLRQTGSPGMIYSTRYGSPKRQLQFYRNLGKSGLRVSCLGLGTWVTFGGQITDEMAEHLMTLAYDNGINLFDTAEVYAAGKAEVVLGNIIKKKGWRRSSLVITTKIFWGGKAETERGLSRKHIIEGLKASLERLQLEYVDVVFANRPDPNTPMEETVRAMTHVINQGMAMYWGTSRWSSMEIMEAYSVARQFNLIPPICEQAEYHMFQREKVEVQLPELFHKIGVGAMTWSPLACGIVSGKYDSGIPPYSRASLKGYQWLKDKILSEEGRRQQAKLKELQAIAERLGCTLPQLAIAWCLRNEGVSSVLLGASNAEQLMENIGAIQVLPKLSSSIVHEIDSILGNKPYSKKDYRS

What is called inhibition is the change of the read-out against control, counted positive when it falls. Consider `Cn1c(CNc2nc(-c3ccccc3)cs2)nnc1SCC(=O)N1CCc2ccccc21`, for which, in experiment [1], the cell count was determined as 628. For the same compound, the inhibition in experiment [1] is 11.1% (inactive); in experiment [3], -65.9% (inactive); in experiment [7] it was -7.07% (inactive); in experiment [8] it was 5.89% (inactive). For the same compound, the inhibition of aggregation in experiment [2] was 18.4% (inactive). Moreover, the nuclei count in experiment [2] worked out at 91.5%; in experiment [3] it was 140%. The fluorescence slope in experiment [4] is -0.595 (inactive). Also, in experiment [5], the NADPH fluorescence slope is -3e-05 (inactive). Further, in experiment [6], the slope is 0.00569 (inactive).

Consider `CCCCn1nnc(NC(=O)Cc2ccc(Cl)cc2)n1`, for which the cell count in experiment [1] came to 618. Moreover, the inhibition in experiment [1] is 7.7% (inactive); in experiment [3], -66% (inactive); in experiment [7] it was 1.51% (inactive); in experiment [8], 19.5% (inactive). For the same compound, the inhibition of aggregation in experiment [2] was 23.9% (inactive). In addition, the nuclei count was found to be 91.6% in experiment [2] and 106% in experiment [3]. Besides, the fluorescence slope in experiment [4] was -0.44 (inactive). Moreover, the NADPH fluorescence slope in experiment [5] is -6.8e-05 (inactive). The slope in experiment [6] is 0.00393 (inactive).

As to `N#Cc1c2n(c(=S)n(-c3ccccn3)c1=O)CCCCC2`, the cell count in experiment [1] was 588. Further, the inhibition is -26.4% (inactive) in experiment [1], -117% (inactive) in experiment [3], -7.7% (inactive) in experiment [7] and 11% (inactive) in experiment [8]. In experiment [2], the inhibition of aggregation was -14.8% (inactive). For the same compound, the nuclei count came to 111% in experiment [2] and 144% in experiment [3]. Further, the fluorescence slope in experiment [4] was -0.477 (inactive). Further, the NADPH fluorescence slope in experiment [5] is -4.9e-05 (inactive). Besides, in experiment [6], the slope is 0.00579 (inactive).

`CCn1cc(C(=O)NCCCOC)c(=O)c2cc(S(=O)(=O)N(C)C3CCCCC3)ccc21`: in experiment [1], the cell count was found to be 559. Besides, the inhibition in experiment [1] was -15.1% (inactive); in experiment [3], -38.4% (inactive); in experiment [7], 6.58% (inactive); in experiment [8] it was 28.2% (inactive). Moreover, the inhibition of aggregation in experiment [2] was 18.2% (inactive). Moreover, the nuclei count in experiment [2] is 74.5%; in experiment [3], 100%. Moreover, the fluorescence slope in experiment [4] was -0.678 (inactive). In addition, the NADPH fluorescence slope in experiment [5] is 5.7e-06 (inactive). Besides, the slope in experiment [6] is 0.00665 (inactive).

As for `O=S1(=O)CC(N2CCCCC2)C(N2CCCCC2)C1` (centres undefined), the cell count in experiment [1] amounted to 394. The inhibition was 3.6% (inactive) in experiment [1], -31.5% (inactive) in experiment [3], 15.3% (inactive) in experiment [7] and 32.7% (inactive) in experiment [8]. Also, the inhibition of aggregation in experiment [2] is 0.2% (inactive). Also, the nuclei count came to 110% in experiment [2] and 107% in experiment [3]. Also, the fluorescence slope in experiment [4] is -0.587 (inactive). For the same compound, in experiment [5], the NADPH fluorescence slope is -1.5e-05 (inactive). Further, the slope in experiment [6] is 0.00686 (inactive).

On to `Cc1cc2c(cc1C)-c1nnnn1C(C)(C)C2`, for which, in experiment [1], the cell count came out at 655. The inhibition was 2.4% (inactive) in experiment [1], 67.5% (active) in experiment [3], -16.2% (inactive) in experiment [7] and 82.3% (active) in experiment [8]. Further, in experiment [2], the inhibition of aggregation was 13.2% (inactive). Besides, the nuclei count in experiment [2] came to 91.6%; in experiment [3] it was 88.2%. The fluorescence slope in experiment [4] was -0.421 (inactive). Moreover, the NADPH fluorescence slope in experiment [5] is -3e-05 (inactive). In experiment [6], the slope is 0.00748 (inactive).

For the compound `O=C(NCc1cccnc1)c1ccc2c(c1)OCO2`, in experiment [1], the cell count was 415. Also, the inhibition in experiment [1] was 10.5% (inactive); in experiment [3], 4.1% (inactive); in experiment [7] it was -28.8% (inactive); in experiment [8], -20% (inactive). Besides, in experiment [2], the inhibition of aggregation is -7.2% (inactive). Moreover, the nuclei count in experiment [2] turned out to be 103%; in experiment [3], 110%. For the same compound, the fluorescence slope in experiment [4] is -0.53 (inactive). Further, the NADPH fluorescence slope in experiment [5] is 3.1e-05 (inactive). Further, the slope in experiment [6] is 0.00534 (inactive).

With `Cc1c(NC(=O)Cn2nc(C(=O)O)c3ccccc3c2=O)c(=O)n(-c2ccccc2)n1C`, the cell count in experiment [1] worked out at 521. In addition, the inhibition in experiment [1] is -10.8% (inactive); in experiment [3] it was -148% (inactive); in experiment [7], -13.8% (inactive); in experiment [8] it was -13.3% (inactive). For the same compound, the inhibition of aggregation in experiment [2] was -2.1% (inactive). The nuclei count in experiment [2] is 93.8%; in experiment [3], 111%. In experiment [4], the fluorescence slope was -0.541 (inactive). Also, the NADPH fluorescence slope in experiment [5] is 3.3e-05 (inactive). Further, the slope in experiment [6] is 0.00605 (inactive).

Regarding `c1ccc2c(c1)sc1nnnn12`, the cell count in experiment [1] worked out at 375. Also, the inhibition in experiment [1] was -2.1% (inactive); in experiment [3], -109% (inactive); in experiment [7] it was 18% (inactive); in experiment [8], 27.2% (inactive). In addition, the inhibition of aggregation in experiment [2] is -24.6% (inactive). The nuclei count stood at 112% in experiment [2] and 115% in experiment [3]. The fluorescence slope in experiment [4] is -0.555 (inactive). In addition, in experiment [5], the NADPH fluorescence slope was -7.2e-05 (inactive). Also, the slope in experiment [6] is 0.00357 (inactive).

For `CCc1nnc(NC(=O)c2ccc(COc3ccc(C)cc3)o2)s1`, the cell count in experiment [1] was determined as 312. The inhibition in experiment [1] is -1.9% (inactive); in experiment [3], 7.7% (inactive); in experiment [7], -17.4% (inactive); in experiment [8], 99.8% (active). In addition, the inhibition of aggregation in experiment [2] is 6.3% (inactive). In addition, the values for the nuclei count in experiment [2] and in experiment [3] were 109% and 110%, respectively. For the same compound, in experiment [4], the fluorescence slope is -0.468 (inactive). Besides, the NADPH fluorescence slope in experiment [5] is -0.00028 (inactive). In addition, in experiment [6], the slope was 0.00745 (inactive).

Turning to `Cc1ccc(NC(=O)CSc2nnc(-c3cnccn3)n2Cc2ccco2)cc1C`, in experiment [1], the cell count stood at 228. In addition, the inhibition was -3.5% (inactive) in experiment [1], 35.1% (inactive) in experiment [3], 6.92% (inactive) in experiment [7] and 17.3% (inactive) in experiment [8]. In experiment [2], the inhibition of aggregation was 4.6% (inactive). Besides, the nuclei count was 76.2% in experiment [2] and 65.4% in experiment [3]. Also, the fluorescence slope in experiment [4] was -0.418 (inactive). The NADPH fluorescence slope in experiment [5] was 3.1e-05 (inactive). Further, the slope in experiment [6] is 0.00338 (inactive).

Regarding `O=C(Cn1nnc(-c2ccc(CN3CCOCC3)cc2)n1)NC1CCCCC1`, the cell count in experiment [1] was found to be 447. Moreover, the inhibition in experiment [1] is 0.3% (inactive); in experiment [3] it was -20.9% (inactive); in experiment [7], 14% (inactive); in experiment [8] it was 9.43% (inactive). For the same compound, the inhibition of aggregation in experiment [2] is 7.3% (inactive). The nuclei count in experiment [2] is 108%; in experiment [3] it was 118%. For the same compound, the fluorescence slope in experiment [4] is -0.584 (inactive). Further, the NADPH fluorescence slope in experiment [5] is -4.1e-05 (inactive). The slope in experiment [6] was 0.0043 (inactive).

Consider `CCOc1ccccc1CN(Cc1ccco1)S(=O)(=O)c1ccc(-n2cnnn2)c(OC)c1`, for which the cell count in experiment [1] was 439. Besides, the inhibition is 5.7% (inactive) in experiment [1], 4.1% (inactive) in experiment [3], -53.6% (inactive) in experiment [7] and 63.3% (active) in experiment [8]. Further, the inhibition of aggregation in experiment [2] was 13.2% (inactive). Besides, the nuclei count in experiment [2] worked out at 99.8%; in experiment [3] it was 113%. In addition, in experiment [4], the fluorescence slope is -0.519 (inactive). The NADPH fluorescence slope in experiment [5] is -1.2e-05 (inactive). Moreover, the slope in experiment [6] is 0.00748 (inactive).

In the case of `Cc1cc(NC(=O)CSc2nc(CCC3CCCC3)nc3ccccc23)no1`, in experiment [1], the cell count amounted to 400. Moreover, the inhibition in experiment [1] is 3.5% (inactive); in experiment [3], -41% (inactive); in experiment [7], 8.39% (inactive); in experiment [8], 27.2% (inactive). Also, in experiment [2], the inhibition of aggregation was -13.6% (inactive). In addition, the nuclei count in experiment [2] was determined as 113%; in experiment [3], 90%. In experiment [4], the fluorescence slope was -0.449 (inactive). For the same compound, the NADPH fluorescence slope in experiment [5] is 4e-06 (inactive). The slope in experiment [6] is 0.00867 (inactive).
